Structures can show the parent of a compound that is named as a salt. The whole screen tested about 5,300 compounds, of which about 130 (2.5%) showed an effect of 50% or more. This excerpt belongs to a sample that is enriched for strong results. Square brackets hold non-standard residues; d marks the D form. Peptide text beside a SMILES is read from it. dTrp(2-Me) = Cc1[nH]c2ccccc2c1C[C@@H](N)C(=O)O
What follows are molecules tested on M. mycetomatis strain mm55. Details: primary screen, metabolic activity vs growth control; 96 h, 2 µM; inhibitor.

SMILES | % viability [%]
NS(=O)(=O)NCCNc1nonc1C(=NO)Nc1ccc(F)c(Br)c1 [ONC0005250, epacadostat incb024360] | 130.3
C=C(c1ccccc1OCc1cccc(Cl)c1)n1ccnc1 [Cloconazole HCl] | 3.259
CC(C)(C)[C@@]1(O)CCN2C[C@@H]3c4ccccc4CCc4cccc(c43)[C@H]2C1 [ONC0002006, butaclamolhcl] | 90.12
O=C(OOC(=O)c1ccccc1)c1ccccc1 [ONC0003111, benzoyl peroxide] | 80.87
COC(=O)[C@@]12OC[C@]34[C@H]([C@@H](O)[C@@H]1O)[C@@]1(C)CC(=O)C(O)=C(C)[C@@H]1C[C@H]3OC(=O)[C@H](OC(=O)/C=C(\C)C(C)C)[C@@H]24 [ONC0001105, bruceantin] | 72.53
O[C@H](CNC[C@@H](O)[C@H]1CCc2cc(F)ccc2O1)[C@@H]1CCc2cc(F)ccc2O1 [ONC0004039, nebivolol hydrochloride] | 98.08
CN(C)[C@@H]1C(=O)C(C(N)=O)C(=O)[C@@]2(O)C(=O)C3C(=O)c4c(O)ccc(Cl)c4[C@@H](O)[C@H]3C[C@@H]12 (stereo partly drawn) [ONC0000432, demeclocycline hydrochloride] | 77.24
CCCCCCCCCCCCCCCCCC(=O)OCC(O)[C@H]1OC[C@H](O)[C@H]1O (stereo partly drawn) [ONC0002989, sorbitanmonostearate] | 79.74
CCN(CC)C(=O)Nc1ccc(OCC(O)CNC(C)(C)C)c(C(C)=O)c1 (stereo not drawn) [ONC0002160, celiprolol] | 87.56
Nc1nc2nn[nH]c2c(=O)[nH]1 [ONC0002792, azaguanine8] | 265.7
NCCC(=O)N[C@@H](Cc1cnc[nH]1)C(=O)O [ONC0002788, carnosine] | 115.1
Nc1nc(=O)n([C@H]2C[C@H](O)[C@@H](CO)O2)cc1F [ONC0004119, 5fluoro2deoxycytidine] | 7.324
Cc1[nH]c2ccccc2c1C[C@@H](NC(=O)[C@@H](N)Cc1cnc[nH]1)C(=O)N[C@@H](C)C(=O)N[C@@H](Cc1c[nH]c2ccccc12)C(=O)N[C@H](Cc1ccccc1)C(=O)N[C@@H](CCCCN)C(N)=O [ONC0005614, examorelin] (H-H[dTrp(2-Me)]AW[dF]K-NH2) | 66.44
CC(=O)[C@]1(O)Cc2c(O)c3c(c(O)c2[C@@H](O[C@H]2C[C@H](N)[C@H](O)[C@H](C)O2)C1)C(=O)c1ccccc1C3=O [ONC0004533, idarubicin hcl] | 43.23
Oc1cc2c(cc1O)C(Cc1cccc3ccccc13)NCC2 (stereo not drawn) [ONC0001928, ys49] | 88.3
c1ccc(NCc2ccc(CNc3ccccn3)cc2)nc1 [ONC0004550, wz 811] | 63.57
O=C(NCCN1CCC2(CC1)C(=O)NCN2c1cccc(F)c1)c1ccc(F)c(F)c1 [ONC0004390, ml298] | 135.4
CN1C(C(=O)Nc2ccccn2)C(=O)c2sccc2S1(=O)=O (stereo not drawn) [ONC0002886, tenoxicam] | 126.3
CC(C)C(=O)SCCCCC[C@H](NC(=O)OC(C)(C)C)C(=O)NC12CC3CC(CC(C3)C1)C2 [ONC0002528, tcshdac620b] | 72.9
OC[C@H]1O[C@@H](O[C@@H]2[C@H](O)[C@@H](O)[C@H](O[C@H]3[C@H](O)[C@@H](O)C(O)O[C@@H]3CO)O[C@@H]2CO)[C@H](O)[C@@H](O)[C@H]1O (stereo partly drawn) [ONC0004130, 4galactosyllactose] | 126.3
CC[C@]12CCCN3CCc4c(n(c5ccccc45)[C@@](O)(C(=O)OC)C1)[C@@H]32 [ONC0003425, vincamine] | 89.22
CCNC(=O)c1[nH]nc(-c2cc(Cl)c(O)cc2O)c1-c1ccc(OC)cc1 [ONC0005116, ver49009] | 88.78
[H]/N=C(\N/C(=N/[H])NCCCCCCNC(=N)NC(=N)Nc1ccc(Cl)cc1)Nc1ccc(Cl)cc1 [ONC0000326, chlorhexidine dihydrochloride] | 77.24
C=C1NCC[C@@H](C(=O)O)N1 [ONC0005375, ectoinezwitterion] | 125.4
CCCC[C@H](C)C[C@H](O)/C=C/[C@H]1[C@H](O)CC(=O)[C@@H]1CCCC/C=C/C(=O)O [ONC0005482, limaprost] | 96.34
CCOC(=O)Nc1cc2c(c(N)n1)NC(c1ccccc1)=C(C)N2 [ONC0002128, mivobulin] | 3.846
C[C@H]1COC2=C1C(=O)C(=O)c1c2ccc2c1CCCC2(C)C [ONC0001081, cryptotanshinone] | 49.66
CC(=O)OCC(=O)[C@@]1(O)[C@@H](C)CC2C3CCC4=CC(=O)C=C[C@]4(C)[C@@]3(F)[C@@H](O)C[C@@]21C (stereo partly drawn) [ONC0004050, betamethasone acetate] | 111.9
CC(C)(S)C(=O)N[C@@H](CS)C(=O)O [ONC0003276, bucillamine] | 45.36
FC(F)(F)Oc1ccc2[nH]c(-c3ccc(OCCOCCOc4ccc(-c5nc6cc(OC(F)(F)F)ccc6[nH]5)nc4)cn3)nc2c1 [ONC0000980, ai1049] | 83.7
